Growth data for 40 molecules are collected here from PubChem BioAssay (NCI).

This is part of a sample that, as a whole, favours compounds with a hit. Of some 83,000 tested, about 20% had one in any assay.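 Each cell line was grown in a 96-well plate and treated with one concentration of compound for 48 hours. Values below 10 were considered active.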 A number with no mark means an inactive call. Activity calls are given as the source filed them.

For this experiment, the system named is HCT-15 colon. Kind of experiment: NCI-60 one-dose screen, 48 h (100 = growth as untreated, 0 = no growth, -100 = all killed). The conditions noted are these: 10 µM unless noted. The procedure: Growth inhibition of the HCT-15 human tumor cell line is measured as a screen for anti-cancer activity. Cells are grown in 96 well plates and exposed to the test compound for 48 hours. Compounds are tested at a single concentration, which is 10^-5 M for most compounds. The reported endpoint is percent growth (GI% or GIPRCNT), where numbers from 0 - 100% represent growth inhibition, and numbers from -100% - 0 represent cell death. For example, a value of 40 represents 60% growth inhibition. A value of 0 means no net growth occurred over the course of the experiment. A value of -40 indicates 40% of cells at the beginning of the experiment died by the end of the experiment. A value of -100 means all cells are dead at the end of the experiment.
NCI-60 Human Tumor Cell Lines Screen was performed using the standard one-dose NCI protocol, which is described in more detail at https://dtp.cancer.gov/discovery_development/nci-60/default.htm.
Compounds with GIPRCNT values below 10 were considered active. Activity score was based on GIPRCNT using the following formula: […]
Score is 0 for GIPRCNT values of 100 or above, 50 for GIPRCNT values of 0, and 100 for GIPRCNT values of -100.
`COc1cc(C2CC(c3ccc(Cl)cc3)=NN2C=O)ccc1Oc1ccnc2cc(Cl)ccc12` (stereo not given): the growth is 85.7%.

With `CCN1C(=O)N(CC)C2C1NN=c1s/c(=C\c3ccc(Br)cc3)c(=O)n12` (stereo not given), the growth is 11.4%.

In the case of `N/C(=N\OC(=O)c1ccccc1)C(Cc1ccccc1)C(=O)NOC(=O)c1ccccc1` (stereo not given), the growth is 33.2%.

With `O=[N+]([O-])c1ccc(Sc2nc(Cl)nc(NC3CCCC3)n2)cc1`, the growth was -92.4% [100 µM] (active).

Turning to `COc1cc(OC)c(Cl)cc1N`, the growth is 96.6%.

Regarding `O/N=C/c1ccncc1`, the growth was 104%.

For the molecule `c1cc2c(cc1-c1cnc3nonc3n1)OCO2`, the growth is 57.1%.

On to `CC(C)CCSc1nc(-c2ccc(F)cc2)c(C#N)c(N2CCCCC2)n1`, for which the growth was 97.7%.

For the molecule `CNC(=O)c1c(NC(=O)c2cccc(C(F)(F)F)c2)sc2c1CCC(=O)C2`, the growth was -37% (active).

As for `CS(=O)(=O)c1ccc(C(=O)N/N=C/c2ccccc2O)cc1`, the growth was 18%.

As to `CC(C)CCSc1nc(Nc2ccccc2)c(C#N)c(-c2ccc(F)cc2)n1`, the growth is 71.7%.

`c1csc(-c2cnc3nonc3n2)c1`: the growth was 89.7%.

For `CC(C)(C)c1ccc(C(=O)Nc2sc3cc(O)ccc3c2C(N)=O)cc1`, the growth is 43.9%.

Regarding `CCOC(=O)C(Cc1ccccc1)n1c(O)c(/C=N/c2ncc(Cc3ccc(Cl)cc3Cl)s2)sc1=S` (stereo not given), the growth was 10.5%.

`COc1ccc(C(=O)OC2C(OC3C(O)COC(O[C@H]4C[C@H]5[C@@H]6CC=C7C[C@@H](O)CC[C@]7(C)[C@H]6CC[C@]5(C)[C@H]4[C@H](C)C(=O)CCC(C)C)C3OC(N)=O)OCC(O)C2O)cc1` (stereo not given in full): the growth was 6.08% (active).

With `C[N+](C)(C)CCCCCCCCCC[N+](C)(C)C`, the growth was 107%.

Regarding `COc1ccccc1CNCCCN1C(=O)c2ccc3c4c(ccc(c24)C1=O)C(=O)N(CCCCNCCCN)C3=O`, the growth was 74.6%.

Take `O=C(O)c1ccccc1Oc1cc(-c2ccco2)nc(OCCN2CCOCC2)n1`: the growth is 101%.

On to `OC(CCCCCCCCC(O)CN1CCc2ccccc2C1)CN1CCc2ccccc2C1` (stereo not given), for which the growth is 95.1%.

For `CC(=O)c1ccc(Br)c([N+](=O)[O-])c1`, the growth was 104%.

Turning to `O=C1CCCN1C(O)CCN(Cc1ccccc1)Cc1ccc(Cl)cc1` (stereo not given), the growth was 125%.

As for `S=C(S)Oc1cccc2cccnc12`, the growth was 105%.

In the case of `N/C(=N\O)c1ncc(-c2ccc(C(F)(F)F)cc2)c(NC2CCCCCC2)n1`, the growth was -62.4% [100 µM] (active).

With `COc1cnc2c(c1)C(=O)c1c-2n(CCCN2CCNCC2)c(=O)c2cc(Cl)ccc12`, the growth is -89.4% (active).

Take `COc1ccc2nc(C)cc(Sc3nc4ccccc4s3)c2c1`: the growth is 29.2%.

For `COc1cc(C)c(Cl)cc1C1=NN(c2ccc(S(N)(=O)=O)cc2)C(/C=C/c2ccccc2)C1` (stereo not given), the growth is 35.1%.

Regarding `COc1ccc2c(c1)N(Cc1ccc(Cl)cc1)CCC2N1CCCC1=O` (stereo not given), the growth is 33.5%.

Turning to `O=C(Nc1cccc(-n2ccc3c(NC(=O)c4ccccc4)nccc32)c1)c1ccc(N2CCOCC2)c(C(F)(F)F)c1`, the growth is 14.1%.

With `NS(=O)(=O)c1ccc(CCn2c(SCC(=O)N/N=C/c3ccccc3O)nc3ccccc3c2=O)cc1`, the growth was 59.9%.

`c1cc(C2CCCCC2)ccc1-c1cnc2nonc2n1`: the growth was 9.57% (active).

In the case of `COc1ccc2[nH]cc(C3(c4c[nH]c5ccc(OC)cc45)C(=O)Nc4ccc(F)cc43)c2c1`, the growth is 86.6%.

On to `COc1cccc(-c2nc3sccn3c2-c2ccnc(NCCN3CCCN(C)S3(=O)=O)n2)c1`, for which the growth was 68%.

As for `C=CCN(CC#N)CC=C`, the growth is 116%.

Take `CN(C)CCCN1c2ccccc2CCc2ccccc21`: the growth is 96.6%.

Regarding `CCN(C(=O)CCl)C(C)(C)C(SSSC(c1ccc(Cl)cc1)C(C)(C)N(CC)C(=O)CCl)c1ccc(Cl)cc1` (stereo not given), the growth was 56.3%.

For the molecule `COc1ccc(Cl)cc1Nc1nc(C(F)(F)F)ccc1C(=O)NN`, the growth is 15.8%.

Take `CCN(CC)Cc1cc(Nc2ccnc3ccc(OC)cc23)ccc1O`: the growth was 32.4%.

Turning to `Nc1c(Br)cc2c(c1Br)Cc1cc(Cl)ccc1-2`, the growth was 109%.

As for `O=C(Nc1ccncc1)C(=O)c1cn(S(=O)(=O)c2cccc(Cl)c2F)c2ccccc12`, the growth is 50%.

Turning to `CC(C)(CCc1ccccn1)C(=O)CCCc1ccccn1`, the growth was 108%.
